Data reported in PubChem BioAssay (NCI).
This is part of a sample that, as a whole, favours compounds with a hit. Of some 79,000 tested, about 15% had one in any assay. Activity calls are given as the source filed them. Cut-off read from the data, not from the text of the source: active = growth inhibition above about 70%; inactive = the rest.

Assays:
[1] = NCI Yeast Anticancer Drug Screen. Data for the rad50 strain (AID 155);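 note: 0% = growth of vehicle-only cultures of the same strain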; conditions: S. cerevisiae rad50 strain growth inhibition, active compounds read high
Summary of the method: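 Relative growth inhibition (compound vs vehicle) was measured in yeast with a defined repair-gene alteration.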

[2] = NCI Yeast Anticancer Drug Screen. Data for the mec2-1 strain (AID 157); conditions: S. cerevisiae mec2-1 strain, active compounds read high
Summary of the method: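 Vehicle-treated cultures served as reference for growth inhibition of compound-exposed mec2-1 yeast.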

[3] = NCI Yeast Anticancer Drug Screen. Data for the sgs1 mgt1 strain (AID 161);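 note: 0% = growth of cultures given vehicle only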; conditions: S. cerevisiae sgs1 mgt1 strain, active compounds read high
Summary of the method: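 Mutant yeast exposed to compound; growth scored against vehicle-only wells.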

[4] = NCI Yeast Anticancer Drug Screen. Data for the cln2 rad14 strain (AID 165);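 note: 0% = growth equal to vehicle treated cultures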; conditions: S. cerevisiae cln2 rad14 strain, active compounds read high
Summary of the method: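 Each compound was tested on cln2 rad14 yeast. Inhibition of growth was calculated against vehicle-exposed controls.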

[5] = NCI Yeast Anticancer Drug Screen. Data for the bub3 strain (AID 167); conditions: S. cerevisiae bub3 mutant strain, active compounds read high
Summary of the method: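 Screening used yeast with an engineered genetic alteration affecting cell cycle control. Compound-exposed cultures were compared with vehicle cultures, and reduced growth was taken as inhibition.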

[6] = NCI Yeast Anticancer Drug Screen. Data for the mlh1 rad18 strain (AID 175); conditions: S. cerevisiae mlh1 rad18 strain growth inhibition, active compounds read high
Summary of the method: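 Vehicle-treated cultures served as the reference for growth inhibition in a yeast strain carrying DNA damage repair alterations exposed to each compound.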

[7] = at 5.0 µM (retest, dose inferred, filed as 0.5)
[8] = at 50.0 µM (retest, dose inferred, filed as 5.0)

Measured: growth inhibition

CCOC(=O)c1csc(/C=C/c2cc(OC)c(OC)c(OC)c2)n1
inactive: [1]; [7] 0% | [1]; [8] 3% | [1]; at 50.0 µM -1.2% | [2]; [7] -1% | [2]; [8] 1% | [2]; at 50.0 µM 0.9% | [3]; [7] -2% | [3]; [8] 41% | [3]; at 50.0 µM 46.4% | [4]; [7] -4% | [4]; [8] -3% | [4]; at 50.0 µM -19.5% | [5]; [7] 1% | [5]; [8] 6% | [5]; at 50.0 µM 11.9% | [6]; [7] -2% | [6]; [8] 3% | [6]; at 50.0 µM -8.1%

CC(=O)OCC(=O)[C@@]1(O)CC[C@H]2[C@@H]3CCC4=CC(=O)C=C[C@]4(C)[C@@]3(F)[C@@H](O)C[C@@]21C
inactive: [1]; [7] -27% | [1]; [8] 41% | [1]; at 50.0 µM 0.4% | [2]; [7] 1% | [2]; [8] 16% | [2]; at 50.0 µM -2.8% | [3]; [7] -4% | [3]; [8] 59% | [3]; at 50.0 µM 17.4% | [4]; [7] -6% | [4]; [8] 5% | [4]; at 50.0 µM 66.2% | [5]; [7] -2% | [5]; [8] 51% | [5]; at 50.0 µM 17.6% | [6]; [7] -3% | [6]; at 50.0 µM 15.6%
active: [6]; [8] 71%

O=C1c2ccccc2C(=O)N1c1ccccc1
inactive: [1]; [7] -2% | [1]; [8] -20% | [1]; at 50.0 µM 31.4% | [2]; [7] -3% | [2]; [8] -1% | [2]; at 50.0 µM -5.9% | [3]; [7] 1% | [3]; [8] 5% | [3]; at 50.0 µM 20% | [4]; [7] 3% | [4]; [8] 7% | [4]; at 50.0 µM 42.2% | [5]; [7] 36% | [5]; [8] 15% | [5]; at 50.0 µM 2.3% | [6]; [7] -1% | [6]; [8] 2% | [6]; at 50.0 µM 16.4%

CC(=O)N(c1ccccc1)c1nc2ccccc2s1
inactive: [1]; [7] -8% | [1]; [8] 1% | [1]; at 50.0 µM -41.2% | [2]; [7] -4% | [2]; [8] -4% | [2]; at 50.0 µM -22.9% | [3]; [7] -6% | [3]; [8] -4% | [3]; at 50.0 µM -22.6% | [4]; [7] -2% | [4]; [8] -6% | [4]; at 50.0 µM -42.6% | [5]; [7] 30% | [5]; [8] 59% | [6]; [7] -25% | [6]; [8] -51% | [6]; at 50.0 µM -30.3%
active: [5]; at 50.0 µM 75.7%

Cc1[nH]nc(-c2ccon2)c1N=O
inactive: [1]; [7] 12% | [1]; [8] 61% | [1]; at 50.0 µM 68.7% | [2]; [7] -28% | [2]; [8] 66% | [2]; at 50.0 µM 28.8% | [3]; [7] 16% | [3]; at 50.0 µM -1.75% | [4]; [7] 22% | [4]; [8] 48% | [4]; at 50.0 µM 4.65% | [5]; [7] 56% | [6]; [7] 64% | [6]; at 50.0 µM 58.4%
active: [3]; [8] 80% | [5]; [8] 90% | [5]; at 50.0 µM 78.7% | [6]; [8] 93%
